Data on 23 molecules can be found in PubChem BioAssay (EPA / NIEHS).

Read-out in assay [1]: Cellular tumor antigen p53 (Homo sapiens) (UniProt P04637)
As to the kind of experiment: LTEA_HepaRG_TP53: Life Technologies and Expression Analysis (LTEA) Assay for Tumor Protein P53 (TP53) using HepaRG (AID 2283537; active means hit-call score of the fitted dose curve at least 0.9, where 1 is the maximum; inactive means score below 0.9). Particulars: mRNA level, 48 h; actives raise or lower the signal. The essentials:
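Differentiated HepaRG cells in serum-free induction medium exposed 48 h in duplicate to 8 half-log concentrations, top 100 uM, 0.5% DMSO. TP53 mRNA by TaqMan qRT-PCR (Fluidigm), normalized to ACTB, GAPDH, POLR2A; fitted bidirectionally versus DMSO.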

Read-out in assay [2]: UDP glucuronosyltransferase (UGT1A1), UGT1A1 (gene 54658)
As to the kind of experiment: LTEA_HepaRG_UGT1A1: Life Technologies and Expression Analysis (LTEA) Assay for UDP glucuronosyltransferase (UGT1A1) using HepaRG (AID 2283538; active means hit-call score of the fitted dose curve at least 0.9, where 1 is the maximum; inactive means score below 0.9). As to conditions: mRNA level, 48 h; actives raise or lower the signal. In a few lines: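 Cells are plated, cultured 48 h, switched to serum-free induction medium, then dosed 48 h at eight concentrations (max 100 uM, 0.5% DMSO). RNA is isolated and UGT1A1 expression measured by qRT-PCR; changes versus DMSO are fitted in both directions.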

Read-out in assay [3]: UDP glucuronosyltransferase (UGT1A6), UGT1A6 (gene 54578)
As to the kind of experiment: LTEA_HepaRG_UGT1A6: Life Technologies and Expression Analysis (LTEA) Assay for UDP glucuronosyltransferase (UGT1A6) using HepaRG (AID 2283539; active means hit-call score of the fitted dose curve at least 0.9, where 1 is the maximum; inactive means score below 0.9). Particulars: mRNA level, 48 h; actives raise or lower the signal. In a few lines:
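Endpoint is UGT1A6 transcript induction or loss in a human liver cell line, quantified by TaqMan qRT-PCR 48 h after dosing. Concentrations ran from 100 uM downward in half-log steps in 0.5% DMSO; activity was fitted in both directions versus vehicle.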

Read-out in assay [4]: X-box binding protein 1 (XBP1), XBP1 (gene 7494)
Put plainly: LTEA_HepaRG_XBP1: Life Technologies and Expression Analysis (LTEA) Assay for X-box binding protein 1 (XBP1) using HepaRG (AID 2283540; active means hit-call score of the fitted dose curve at least 0.9, where 1 is the maximum; inactive means score below 0.9). Particulars: mRNA level, 48 h; actives raise or lower the signal. The essentials:
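Human HepaRG monolayers receive test chemical for 48 h across an eight-point half-log series starting at 100 uM. XBP1 mRNA gain or loss is scored against DMSO by qRT-PCR.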

The target of assay [5] is Cellular tumor antigen p53 (Homo sapiens) (UniProt P04637). Put plainly: TOX21_p53_BLA_p2_ratio: Tox21 HCT-116 p53 Agonism Beta-lactamase Assay, Ratio, Phase 2 (AID 2283592). The essentials: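 Cleaved-to-uncleaved substrate ratio (460 vs 530 nm) measured in HCT116 cells with an inducible beta-lactamase reporter linked to p53 activity. Compounds incubated 16 h at 37C before 2 h room-temperature CCF4-AM loading.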
Cellular tumor antigen p53 (Homo sapiens), sequence (P04637 whole entry, looked up): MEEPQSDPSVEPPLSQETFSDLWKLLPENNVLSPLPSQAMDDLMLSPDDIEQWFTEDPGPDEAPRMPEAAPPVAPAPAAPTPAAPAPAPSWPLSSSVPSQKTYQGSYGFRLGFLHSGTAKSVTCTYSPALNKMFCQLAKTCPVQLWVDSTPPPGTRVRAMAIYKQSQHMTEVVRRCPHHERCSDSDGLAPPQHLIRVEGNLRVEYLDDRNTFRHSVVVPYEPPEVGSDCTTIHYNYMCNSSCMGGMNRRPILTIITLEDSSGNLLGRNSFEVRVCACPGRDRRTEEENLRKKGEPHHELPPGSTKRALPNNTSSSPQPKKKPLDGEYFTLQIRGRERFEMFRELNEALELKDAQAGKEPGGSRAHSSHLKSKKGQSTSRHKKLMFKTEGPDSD

Assay [6] has the same target. As to the kind of experiment: TOX21_p53_BLA_p3_ratio: Tox21 HCT-116 p53 Agonism Beta-lactamase Assay, Ratio, Phase 3 (AID 2283596). The essentials: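 Cells were seeded at 4000/well, rested 5 h at 37C, then dosed with DMSO compound solutions (217-fold dilution) for 16 h. CCF4-AM substrate was loaded for 2 h at room temperature, and the 460/530 nm emission ratio was fitted for gain of signal versus DMSO.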

Assay [7] can be described thus: TOX21_p53_BLA_p2_viability: Viability Assessment in the Tox21 HCT-116 p53 Agonism Beta-lactamase Assay, Phase 2 (AID 2283591).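 Further: compound exposure lasted 16 h at 37 °C; actives lower the ATP signal meaning cytotoxicity.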 In a few lines:
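Cytotoxicity readout: CellTiter-Glo ATP luminescence, 30 min at room temperature, after the beta-lactamase read. Cells were HCT116 exposed 16 h at 37C to compounds pin-transferred at 217-fold dilution from DMSO stocks.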

Assay [8] can be described thus: TOX21_p53_BLA_p3_viability: Viability Assessment in the Tox21 HCT-116 p53 Agonism Beta-lactamase Assay, Phase 3 (AID 2283593).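 Further: cells exposed to compound for 16 h before reading.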 The essentials: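 Cellular ATP was quantified by CellTiter-Glo luminescence, read after 30 min at room temperature. Beforehand, HCT116 cells (4000/well) received compound 5 h post-seeding, 217-fold diluted from DMSO, then incubated 16 h at 37C.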

The nature of assay [9]: LTEA_HepaRG_LDH_cytotoxicity: Cytotoxicity Assessment in the Life Technologies and Expression Analysis (LTEA) Assay (AID 2283563). The essentials: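 Human HepaRG hepatic cells are treated with test chemicals for 48 h at up to 100 uM in 0.5% DMSO. Cytotoxicity is scored from medium LDH against the vehicle control.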
Assay [10] is described as follows: ATG_XTT_Cytotoxicity: Cytotoxicity Assessment in the Attagene TRANS-FACTORIAL HepG2 Assay (AID 2283584). The essentials:
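Transfect HepG2 with GAL4-UAS reporter units, dose compound, incubate 24 h, then measure viable cell number by XTT. Fit concentration response against DMSO baseline.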

Values joined by “and” are separate entries in the source; they are usually repeats but may differ in a detail not shown here. Identical values can stand only once. Results filed as inconclusive are left out. The source holds several records for some structures; these can differ, active in one and inactive in another. Active and inactive are the calls of the source. How the source made its calls, unless noted: active means hit-call score of the fitted dose curve at least 0.9, where 1 is the maximum; inconclusive means response in the unintended direction; inactive means score below 0.9.

As to `NCCO`, the molecule was classed as inactive in assay [1], in assay [2], in assay [3], in assay [4], in assay [5] and in assay [6].
With `CC(C)(C)c1cc(O)c(C(C)(C)C)cc1O`, the AC50 (in general, the concentration at which the activity in the assay is half-maximal) was 86.7 µM (active) in assay [1]; 89.2 µM (active) in assay [2]; 91.3 µM (active) in assay [3]; 80.1 µM (active) in [5]; 71.6 µM (active) in [6]. The molecule was called inactive in [4], in [7] and in assay [8].
`Cc1ccc(C)c(O)c1C`: the outcome in assay [1], in assay [2], in assay [4], in [9], in assay [5] and in assay [8] was inactive. The outcome in assay [6] was inactive.
As to `COc1cc(/C=C/C(=O)CC(=O)/C=C/c2ccc(O)c(OC)c2)ccc1O`, the call in [10], in assay [7] and in assay [8] was inactive. For the same molecule, the AC50 is 82.2 µM (active) and 34.1 µM (active) in [7]; 2.06 µM (active) and 36 µM (active) and 6.79 µM (active) in [5]; 57.5 µM (active) and 19.8 µM (active) in assay [8].
With `O=c1c(O)c(-c2ccc(O)c(O)c2)oc2cc(O)cc(O)c12`, the call in [1], in assay [3], in assay [4], in [7] and in [8] was inactive. For the same molecule, the results for the AC50 in [2] and in [5] were 0.322 µM (active) and 20.2 µM (active) [middle of 4 runs], respectively.
For the molecule `Cc1ccc2ncccc2c1`, the result in [1], in [2], in [3], in assay [4], in assay [10] and in [5] was inactive. Besides, the outcome in [6] was inactive.
With `NC(=O)Cn1c(=O)cc(CCN2CCN(c3nccc4sccc34)CC2)c2ccc(F)cc21`, the AC50 was 50 µM (active) in [1], 12.6 µM (active) in [2], 34.6 µM (active) in assay [3] and 77 µM (active) in assay [4]. Moreover, the outcome in assay [5] and in assay [8] was inactive.
For the molecule `CCCCN(CCCC)CCCC`, the molecule was classed as inactive in [1], in assay [2], in assay [3], in assay [4], in assay [10] and in assay [7]. For the same molecule, the outcome in assay [5] and in assay [6] was inactive.
Turning to `CCCCCCCCCCC`, the molecule was classed as inactive in [1], in assay [2], in assay [3], in assay [4], in [10] and in assay [7]. The outcome in [5] and in assay [6] was inactive.
As for `CN1CCN(Cc2cc(-c3ccc4[nH]c(=O)oc4c3)co2)[C@@H](c2ccc(F)cc2)C1`, the molecule was called inactive in assay [1], in assay [2], in [3], in assay [4], in [7] and in assay [5]. Further, in assay [8], the result was inactive.
Regarding `COc1cccc2c1C(=O)c1c(O)c3c(c(O)c1C2=O)C[C@@](O)(C(=O)CO)C[C@@H]3O[C@H]1C[C@H](N)[C@H](O)[C@H](C)O1`, the molecule was called inactive in assay [10], in assay [7] and in [8]. For the same molecule, the AC50 in assay [5] is 98.2 nM (active) and 390 nM (active); in assay [6], 0.401 µM (active).
`CCCCCCC(=O)OCC`: the molecule was called inactive in assay [1], in assay [2], in assay [3], in assay [4], in assay [10] and in assay [5]. Further, the result in assay [6] was inactive.
As to `CCCc1cc(=O)[nH]c(=S)[nH]1`, the outcome in [1], in assay [2], in assay [3], in assay [4], in [7] and in assay [5] was inactive. Further, the molecule was classed as inactive in assay [8].
As to `O=C(OCCCCCOC(=O)c1ccccc1)c1ccccc1`, the AC50 is 1.31 µM (active) in assay [1], 1.07 µM (active) in assay [2] and 0.761 µM (active) in assay [4]. Further, the call in assay [3], in assay [10], in assay [5], in [8] and in [6] was inactive.
On to `O=[N+]([O-])C(CO)(CO)CO`, for which the outcome in assay [1], in assay [2], in assay [3], in assay [4], in [7] and in assay [5] was inactive. In addition, in assay [8], the outcome was inactive.
`C[Si]1(C)O[Si](C)(C)O[Si](C)(C)O[Si](C)(C)O1`: the outcome in assay [1], in assay [2], in assay [3], in assay [4], in assay [7] and in [5] was inactive. Besides, the result in [8] was inactive.
Turning to `Cc1cccc([N+](=O)[O-])c1C`, the molecule was classed as inactive in assay [1], in assay [2], in assay [3], in [4], in [7] and in assay [5]. In addition, the molecule was called inactive in assay [8].
With `Clc1cc(Cl)c(Cl)cc1Cl`, the molecule was classed as inactive in [1], in assay [2], in [3], in [4], in assay [10] and in [7]. Besides, the molecule was called inactive in assay [8].
`CCCCCCCCCCCCCO`: the call in [1], in [2], in [3], in assay [4], in assay [10] and in assay [5] was inactive. Besides, the molecule was called inactive in [8].
As for `C=CCc1ccc(O)c(OC)c1`, the molecule was called inactive in assay [1], in assay [2], in assay [3], in assay [4], in assay [7] and in [5]. Also, the outcome in [8] and in assay [6] was inactive.
On to `COc1cc(S(=O)(=O)O)c(C)cc1N=Nc1c(O)ccc2cc(S(=O)(=O)O)ccc12`, for which the outcome in assay [1], in assay [2], in assay [3], in assay [4], in assay [10] and in assay [5] was inactive.
Take `COc1ccc(S(=O)(=O)N2C(=O)[C@@](c3ccccc3OC)(N3C[C@H](O)C[C@H]3C(=O)N(C)C)c3cc(Cl)ccc32)c(OC)c1`: the AC50 was 22.7 µM (active) in [1]; 34.8 µM (active) in [2]; 79 µM (active) in [3]; 86.3 µM (active) in [7]; 74.9 µM (active) in assay [5]. In addition, the result in [4] was inactive.
As for `CNCc1cc(F)ccc1Oc1ccc(Cl)c(Cl)c1`, the outcome in assay [1], in assay [4], in assay [5] and in [8] was inactive. Moreover, the figures for the half-maximal activity concentration (AC50) in assay [2] and in assay [3] were 82.8 µM (active) and 74 µM (active), respectively.
